ABCB6 inh 2: human ABCB6 transporter inhibition. K562-ABCB6 porphyrin accumulation, flow cytometry, 1 h; stronger effect = lower value. fluorescence ratio to DMSO, % at 10 µM. 360,000 tested, 0.19% active;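 active = fluorescence ratio to DMSO below 75%, the collection mean minus 3 SD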;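 note: signal is porphyrin accumulated inside mitochondria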
VLA-4 inh: inhibition in a human VLA-4 binding assay; VLA-4 expressing cells, ligand binding flow cytometry; 330,000 tested, 0.2% active; P13612; inhibition, % (about 7 µM as worked out from the volumes in the protocol); AID 2557; in the data active = inhibition above about 50%
Target sequence (P13612 whole entry, looked up): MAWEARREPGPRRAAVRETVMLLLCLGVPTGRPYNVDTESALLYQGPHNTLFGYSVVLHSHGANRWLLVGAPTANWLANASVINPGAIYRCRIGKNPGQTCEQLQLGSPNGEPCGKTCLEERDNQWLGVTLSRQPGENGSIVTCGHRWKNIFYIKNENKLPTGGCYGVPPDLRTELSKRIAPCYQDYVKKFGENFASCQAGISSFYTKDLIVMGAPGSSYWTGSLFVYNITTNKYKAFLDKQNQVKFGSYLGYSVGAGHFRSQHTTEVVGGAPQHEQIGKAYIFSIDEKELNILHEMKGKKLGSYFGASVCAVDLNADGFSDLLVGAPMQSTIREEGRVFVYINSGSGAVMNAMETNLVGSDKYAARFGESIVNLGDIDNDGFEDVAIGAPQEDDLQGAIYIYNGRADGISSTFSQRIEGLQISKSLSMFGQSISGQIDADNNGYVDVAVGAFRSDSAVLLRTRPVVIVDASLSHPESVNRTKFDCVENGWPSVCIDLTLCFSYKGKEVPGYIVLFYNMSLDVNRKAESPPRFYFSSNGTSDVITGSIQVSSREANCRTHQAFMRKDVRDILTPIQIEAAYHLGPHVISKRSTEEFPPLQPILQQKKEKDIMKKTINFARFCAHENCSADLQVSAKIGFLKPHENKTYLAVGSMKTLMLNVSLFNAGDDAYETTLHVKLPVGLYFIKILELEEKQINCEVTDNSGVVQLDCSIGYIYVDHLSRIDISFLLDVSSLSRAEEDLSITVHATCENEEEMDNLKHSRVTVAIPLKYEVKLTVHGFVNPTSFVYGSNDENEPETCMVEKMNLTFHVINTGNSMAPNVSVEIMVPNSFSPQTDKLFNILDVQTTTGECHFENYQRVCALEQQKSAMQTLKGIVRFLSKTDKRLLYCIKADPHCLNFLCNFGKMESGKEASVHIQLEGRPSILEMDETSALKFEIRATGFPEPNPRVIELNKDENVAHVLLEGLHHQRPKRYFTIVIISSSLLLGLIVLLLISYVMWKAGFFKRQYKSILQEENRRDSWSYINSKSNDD
CaV13 FRET inh: Primary screen for inhibitors of IQ motif and Ca2+-dependent inactivation inhibitor domain binding in CACNA1D, Förster resonance energy transfer in living cells, …; inhibition, % at 12.3 µM; HEK cells, CFP/YFP FRET ICDI-IQ, plate reader, 10 min; percent FRET-ratio fall versus neutral wells; AID 743397; 340,000 tested, 0.098% active;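 active = mean replicate inhibition of at least 30% and at least 1% of replicates passing that level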
Exocytosis inh: blocks lytic granule exocytosis; TALL-104 LAMP-1 surface exposure, flow cytometry; cells stimulated with thapsigargin and PMA; inhibition, % at 10 µM; AID 651702; 360,000 tested, 0.66% active;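 active = inhibition above about 55%, limit read from the data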
VLA-4 mod pick: confirmation of allosteric modulators of human VLA-4 integrin | 1,300 tested, 2% active | shares compounds with VLA-4 inh | inhibition, % at 6.7 µM | AID 2813 | U937 cells, HUTS-21 LIBS mAb binding, flow cytometry; LDV ligand present at threefold Kd; in the data active = inhibition above about 40%
Each line names hits and unclear results; the compound was inactive in the other large screens (follow-up assays come after a bar, where shown). This is a sample that favours compounds with a hit; in the whole collection about 1.1% have one here.

Cc1ccccc1C(=O)N1CCC(C(=O)Nc2ccccc2Cl)CC1	none | VLA-4 mod pick inactive
CC(C)[C@@H]1CN=C(N)N1C[C@@H]1CCCN1C[C@H](C)N1C[C@@H](Cc2ccccc2)N(CCc2ccc(Cl)c(Cl)c2)C1=N	VLA-4 inh 53 (no result: CaV13 FRET inh) | VLA-4 mod pick inactive
CCc1cccc(Nc2cc(C)n(-c3cccc(CC)c3)c(=O)c2)c1	none (no result: ABCB6 inh 2, VLA-4 inh, Exocytosis inh)
Cc1ccc2nc(-c3cccc(Cl)c3)c(Cc3ccsc3)n2c1	none (no result: ABCB6 inh 2, VLA-4 inh, Exocytosis inh)
CCOC(=O)C(CC)(CC)C(=O)/C=C/c1ccc(Br)cc1	VLA-4 inh 90 | VLA-4 mod pick inactive
Cc1ccc(C)c(N/C(N)=N/c2nc(C)cc(C)n2)c1	VLA-4 inh 54 | VLA-4 mod pick inactive
CCCN(C(=O)c1ccccc1N)c1c(C)n(C)n(-c2ccccc2)c1=O	none | VLA-4 mod pick inactive
C[C@H](Cc1ccccc1)Nc1ncnc2c1ncn2[C@@H]1O[C@H](CO)[C@@H](O)[C@H]1O	VLA-4 inh 59 | VLA-4 mod pick inactive
CCn1c(SCC(=O)Nc2nc(C)cs2)nnc1-c1ccncc1	none
O=C(NC1CCCCC1)c1ccc(S(=O)(=O)NCc2ccco2)cc1	VLA-4 inh 52 | VLA-4 mod pick inactive
O=C(N[C@H](C(=O)N1CCC[C@H]1C(=O)NC1CCCC1)C1CCCCC1)C1CC1	none (no result: ABCB6 inh 2, VLA-4 inh, Exocytosis inh)
COc1ccc(Sc2ccccc2CN(C)C)cc1OC	none
NS(=O)(=O)c1ccc(CNC(=O)C(Cc2ccccc2)NS(=O)(=O)c2ccccc2F)cc1 (stereo not given)	none | VLA-4 mod pick inactive
COc1ccc(-c2nnc(SCc3ccccc3F)o2)cc1OC	VLA-4 inh 95 | VLA-4 mod pick inactive
O=C(O)CCC(=O)Nc1ccc(S(=O)(=O)Nc2nccs2)cc1	VLA-4 inh 56 | VLA-4 mod pick inactive
Cc1nc(NC(=O)c2ccc(-c3cc4ccccc4oc3=O)cc2)ccc1Br	none | VLA-4 mod pick inactive
O=C1NN(c2ccccc2)C(=O)/C1=C/c1cccs1	none (no result: ABCB6 inh 2, Exocytosis inh) | VLA-4 mod pick inactive
O=C1/C(=C\c2ccccc2)CCC/C1=C/c1ccccc1	none (no result: VLA-4 inh)
CN1CCN(c2ncnc3scc(-c4ccccc4Cl)c23)CC1	none
Cc1ccccc1C(=O)NC1CCN(C(=O)Nc2ccc(F)cc2)CC1	none
COc1ccc([C@H]2C(C(=O)O)=C[C@@H](CC3CCCC3)N2S(=O)(=O)c2ccc(C)cc2)cc1OC	none | VLA-4 mod pick inactive
Cc1ccc(-c2nc3n(n2)Cc2ccccc2-3)cc1	none
Cc1cc(NC(=O)CSc2nnnn2-c2ccc(C)c(C)c2)no1	none
Cc1ccc(-c2nn3c(C)nnc3c3ccccc23)cc1S(=O)(=O)NC(C)c1ccccc1 (stereo not given)	VLA-4 inh 92 (no result: CaV13 FRET inh) | VLA-4 mod pick inactive
Cc1ccc(NC(=O)CN(c2ccc(C)cc2)S(=O)(=O)c2cccc3nonc23)cc1	none | VLA-4 mod pick inactive
COc1cccc(CNC(=O)[C@H]2CCCN2)c1	none (no result: ABCB6 inh 2, VLA-4 inh, Exocytosis inh)
COc1cc(CCCN2C(=O)C(=O)NC[C@@H]2CCCCN)cc(OC)c1OC	none | VLA-4 mod pick inactive
CS(=O)(=O)c1cccc(C(=O)NCc2ccc(F)cc2)c1	VLA-4 inh 93 (no result: CaV13 FRET inh) | VLA-4 mod pick inactive
O=C(NCc1ccccc1)[C@@H]1CCCN1C(=O)[C@H]1CCCN1C(=O)c1ccc(F)cc1	none (no result: ABCB6 inh 2, VLA-4 inh, Exocytosis inh)
C[C@H]1CN([C@@H](C)CO)C(=O)c2cccc(NS(=O)(=O)c3ccc(F)cc3)c2O[C@H]1CN(C)S(=O)(=O)c1cn(C)cn1	none
COC(=O)c1sccc1NC(=O)Nc1ccccc1C	none | VLA-4 mod pick inactive
O=C(CCNC(=O)N1CC(=O)Nc2ccccc21)Nc1ccc(Br)cc1F	none
CCC(Cc1ccccc1)NS(=O)(=O)c1ccc2c(c1)NC(=O)C(C)S2 (stereo not given)	none
COc1ccc2c(c1)NC(=O)CC(c1ccccc1)=N2	none
Cc1ccc(NC(=O)C2CCN(C(=O)c3ccccc3C)CC2)nc1	none | VLA-4 mod pick inactive
COC(=O)c1ccccc1NC(=O)C1CCN(C(=O)c2cc(OC)c(OC)c(OC)c2)CC1	none (no result: CaV13 FRET inh) | VLA-4 mod pick inactive
COC(=O)C1(C(=O)OC)C[C@H](c2ccc(OC)cc2)N(Cc2ccccc2OC)[C@@H]1c1ccc(OC)cc1	none (no result: ABCB6 inh 2, VLA-4 inh)
Cc1c(NC(=O)c2ccc(Cl)c(S(=O)(=O)N3CCOCC3)c2)c(=O)n(-c2ccccc2)n1C	none | VLA-4 mod pick inactive
CC(C)NC(=O)CS(=O)(=O)c1ccccc1	VLA-4 inh 50 | VLA-4 mod pick inactive

Screening results as filed in PubChem.
